Results as given in PubChem BioAssay (EPA / NIEHS).
Active and inactive are the calls of the source. How the source made its calls: active means hit-call score of the fitted dose curve at least 0.9, where 1 is the maximum; inactive means score below 0.9.

What was measured:
[1] = ATG_M_32_CIS: Attagene CIS-FACTORIAL HepG2 Assay for M32 Transcription Factor (Internal Marker) (AID 2282949); conditions: HepG2 Attagene cis-factorial M32 reporter, mRNA; actives raise or lower the signal;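 further: background control marker of the multiplexed CIS panel rather than a real target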
How it was run: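 HepG2 human liver cells transiently transfected with cis-promoter-driven multiple reporter transcription units, dosed 24 h. Reporter mRNA quantified by RT-PCR, FAM-labelled primer extension, HpaI digest and capillary electrophoresis; bidirectional fit versus DMSO baseline.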

[2] = ATG_M_06_CIS: Attagene CIS-FACTORIAL HepG2 Assay for M06 Transcription Factor (Internal Marker) (AID 2282950); conditions: HepG2 Attagene CIS-FACTORIAL M06 internal marker reporter; actives raise or lower the signal
How it was run: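 HepG2 cells transiently transfected with cis-regulated multiple reporter transcription units were exposed to chemical for 24 h; reporter mRNA was quantified by RT-PCR, 6-FAM primer labelling, HpaI digestion and capillary electrophoresis, fitted bidirectionally against DMSO.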

[3] = molecular target: Hypoxia-inducible factor 1-alpha (Homo sapiens) (UniProt Q16665); assay: ATG_HIF1a_CIS: Attagene CIS-FACTORIAL HepG2 Assay for human Hypoxia Inducible Factor 1 (HIF1A) (AID 2282951); conditions: HepG2 Attagene cis-factorial HIF1a reporter transcription; actives raise or lower the signal
Hypoxia-inducible factor 1-alpha (Homo sapiens), sequence (Q16665 whole entry, looked up): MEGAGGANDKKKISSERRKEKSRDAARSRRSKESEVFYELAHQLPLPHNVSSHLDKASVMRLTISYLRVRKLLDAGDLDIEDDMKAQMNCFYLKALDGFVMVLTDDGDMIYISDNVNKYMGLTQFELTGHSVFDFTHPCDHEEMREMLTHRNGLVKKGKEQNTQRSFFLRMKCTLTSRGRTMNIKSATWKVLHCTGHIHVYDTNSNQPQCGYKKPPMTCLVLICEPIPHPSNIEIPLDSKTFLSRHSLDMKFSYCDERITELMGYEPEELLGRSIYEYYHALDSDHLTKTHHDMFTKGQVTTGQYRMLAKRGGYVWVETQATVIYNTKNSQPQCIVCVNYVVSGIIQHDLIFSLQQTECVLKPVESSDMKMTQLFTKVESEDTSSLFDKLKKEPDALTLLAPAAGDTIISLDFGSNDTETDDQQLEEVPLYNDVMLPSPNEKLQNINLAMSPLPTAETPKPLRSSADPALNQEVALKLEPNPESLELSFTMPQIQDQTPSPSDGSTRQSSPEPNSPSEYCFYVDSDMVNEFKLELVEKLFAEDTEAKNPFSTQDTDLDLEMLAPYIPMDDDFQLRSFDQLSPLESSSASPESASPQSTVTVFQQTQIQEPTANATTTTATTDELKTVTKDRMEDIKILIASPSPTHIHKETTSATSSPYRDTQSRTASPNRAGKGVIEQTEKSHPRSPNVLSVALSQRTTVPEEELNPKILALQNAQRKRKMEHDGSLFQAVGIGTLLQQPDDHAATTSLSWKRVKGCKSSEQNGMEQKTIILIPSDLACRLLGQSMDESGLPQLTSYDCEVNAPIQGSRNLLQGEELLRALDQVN
How it was run: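 Endogenous-TF cis reporter readout, human HepG2 cells, 24 h incubation; mRNA detected via RT-PCR and capillary electrophoresis fluorescence; DMSO-normalised bidirectional fitting.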

[4] = molecular target: Hepatocyte nuclear factor 6 (Homo sapiens) (UniProt Q9UBC0); assay: ATG_HNF6_CIS: Attagene CIS-FACTORIAL HepG2 Assay for human Hepatocyte Nuclear Factor 6 (HNF6) (AID 2282952); conditions: HepG2 Attagene cis-factorial HNF6 reporter transcription; actives raise or lower the signal
Hepatocyte nuclear factor 6 (Homo sapiens), sequence (Q9UBC0 whole entry, looked up): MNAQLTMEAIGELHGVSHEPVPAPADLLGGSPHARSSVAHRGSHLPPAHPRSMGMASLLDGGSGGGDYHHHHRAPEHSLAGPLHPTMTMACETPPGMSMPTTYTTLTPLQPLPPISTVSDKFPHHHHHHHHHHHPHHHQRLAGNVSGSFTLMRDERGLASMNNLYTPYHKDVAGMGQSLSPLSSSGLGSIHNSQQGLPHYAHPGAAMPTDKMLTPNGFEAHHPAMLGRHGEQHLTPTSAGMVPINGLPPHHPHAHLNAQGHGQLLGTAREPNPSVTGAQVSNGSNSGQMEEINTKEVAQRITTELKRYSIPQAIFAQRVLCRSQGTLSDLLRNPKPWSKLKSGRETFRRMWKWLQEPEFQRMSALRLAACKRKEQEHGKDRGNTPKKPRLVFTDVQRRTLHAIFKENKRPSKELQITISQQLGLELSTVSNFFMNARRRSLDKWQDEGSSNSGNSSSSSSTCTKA
How it was run: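 Endogenous factor activity read in transiently transfected HepG2 via promoter-regulated reporter transcripts. RNA harvested 24 h post-dosing, reverse-transcribed, PCR-amplified, FAM-labelled, HpaI-digested and resolved by capillary electrophoresis; fitted in both directions against DMSO.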

[5] = molecular target: Heat shock factor protein 1 (Homo sapiens) (UniProt Q00613); assay: ATG_HSE_CIS: Attagene CIS-FACTORIAL HepG2 Assay for human Heat Shock Transcription Factor 1 (HSE) (AID 2282953); conditions: HepG2 HSE cis-reporter, Attagene RNA transcription; actives raise or lower the signal
Heat shock factor protein 1 (Homo sapiens), sequence (Q00613 whole entry, looked up): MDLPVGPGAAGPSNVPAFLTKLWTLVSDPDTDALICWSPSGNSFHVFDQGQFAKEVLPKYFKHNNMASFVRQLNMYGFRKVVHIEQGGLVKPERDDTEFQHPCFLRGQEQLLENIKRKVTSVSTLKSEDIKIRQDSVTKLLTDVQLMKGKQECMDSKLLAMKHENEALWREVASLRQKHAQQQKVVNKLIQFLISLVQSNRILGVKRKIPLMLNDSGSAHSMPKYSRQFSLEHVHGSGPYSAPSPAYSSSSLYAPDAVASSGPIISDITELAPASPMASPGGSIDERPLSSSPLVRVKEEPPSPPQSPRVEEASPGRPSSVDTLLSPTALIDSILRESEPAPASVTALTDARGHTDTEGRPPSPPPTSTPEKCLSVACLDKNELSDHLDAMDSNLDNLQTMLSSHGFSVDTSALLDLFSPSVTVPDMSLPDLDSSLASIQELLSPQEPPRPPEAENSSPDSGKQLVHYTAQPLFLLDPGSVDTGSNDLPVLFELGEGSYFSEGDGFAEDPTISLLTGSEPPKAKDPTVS
How it was run: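 HepG2 cells transiently transfected with multiple reporter transcription units under cis-regulatory promoter control, measuring endogenous transcription factor activity. After 24 h chemical exposure, reporter mRNA quantified by RT-PCR, fluorescent labelling, HpaI digestion and capillary electrophoresis; bidirectional fit versus DMSO.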

[6] = ATG_MRE_CIS: Attagene CIS-FACTORIAL HepG2 Assay for human Metal Responsive Element (MRE) (AID 2282954); conditions: HepG2 MRE cis-reporter transcription, Attagene multiplex; actives raise or lower the signal
How it was run: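 Endogenous MRE-dependent transcription read as reporter mRNA in transiently transfected human HepG2 cells at 24 h. RNA reverse-transcribed, PCR-amplified, labelled and resolved by capillary electrophoresis; gain or loss relative to DMSO.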

[7] = ATG_PXRE_CIS: Attagene CIS-FACTORIAL HepG2 Assay for human Pregnane X Receptor Element (PXRE) (AID 2282957); conditions: HepG2 Attagene CIS-FACTORIAL PXRE reporter, mRNA; actives raise or lower the signal
How it was run: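 Reporter transcripts under endogenous PXR-responsive cis-regulation quantified from total RNA of transfected HepG2 cells 24 h post-dosing, via RT-PCR with fluorescent primer extension and capillary electrophoresis. Gain or loss of signal fitted against DMSO baseline.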

[8] = ATG_RORE_CIS: Attagene CIS-FACTORIAL HepG2 Assay for human RAR-related Orphan Receptor Element (RORE) (AID 2282959); conditions: HepG2 Attagene cis-factorial RORE reporter, mRNA; actives raise or lower the signal
How it was run: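 Measured here: transcript induction of a cis-regulated reporter in HepG2 cells transiently transfected via FuGene 6. After 24 h, RNA was processed by RT-PCR and fluorescent capillary electrophoresis; DMSO defined baseline activity.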

[9] = ATG_Sox_CIS: Attagene CIS-FACTORIAL HepG2 Assay for human SRY-box transcription factor (SOX) (AID 2282960); conditions: HepG2 Attagene cis-factorial SOX reporter, mRNA; actives raise or lower the signal
How it was run: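 Using transiently transfected HepG2 cells, reporter transcription driven by cis elements was assessed 24 h after dosing. Signal was fluorescence of capillary-separated RT-PCR products, with DMSO defining baseline activity.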

[10] = molecular target: Transcription factor Sp1 (Homo sapiens) (UniProt P08047); assay: ATG_Sp1_CIS: Attagene CIS-FACTORIAL HepG2 Assay for human Specificity Protein 1 (Sp1) (AID 2282961); conditions: HepG2 Sp1 cis-reporter transcription, actives raise or lower the signal
Transcription factor Sp1 (Homo sapiens), sequence (P08047 whole entry, looked up): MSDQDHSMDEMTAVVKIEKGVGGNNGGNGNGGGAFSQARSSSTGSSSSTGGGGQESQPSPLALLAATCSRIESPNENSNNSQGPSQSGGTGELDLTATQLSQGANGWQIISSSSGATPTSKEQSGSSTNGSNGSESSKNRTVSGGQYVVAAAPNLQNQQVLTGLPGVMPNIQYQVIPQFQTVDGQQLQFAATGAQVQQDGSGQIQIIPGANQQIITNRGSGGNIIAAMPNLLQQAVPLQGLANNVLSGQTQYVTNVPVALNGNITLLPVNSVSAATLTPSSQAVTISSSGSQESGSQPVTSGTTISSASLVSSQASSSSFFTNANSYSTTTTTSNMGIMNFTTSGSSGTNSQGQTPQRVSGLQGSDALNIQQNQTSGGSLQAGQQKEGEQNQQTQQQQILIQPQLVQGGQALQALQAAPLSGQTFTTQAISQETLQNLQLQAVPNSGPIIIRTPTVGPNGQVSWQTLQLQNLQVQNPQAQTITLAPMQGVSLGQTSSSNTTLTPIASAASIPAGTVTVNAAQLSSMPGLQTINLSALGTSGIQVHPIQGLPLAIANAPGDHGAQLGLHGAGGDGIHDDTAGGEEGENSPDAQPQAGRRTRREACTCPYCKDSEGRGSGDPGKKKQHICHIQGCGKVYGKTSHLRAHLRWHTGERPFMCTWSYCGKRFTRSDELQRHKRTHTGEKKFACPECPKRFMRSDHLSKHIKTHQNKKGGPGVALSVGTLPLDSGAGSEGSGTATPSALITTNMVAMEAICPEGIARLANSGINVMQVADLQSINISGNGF
How it was run: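 After transient transfection of HepG2 cells with cis-promoter reporter units and 24 h chemical treatment, reporter transcripts were quantified by RT-PCR and capillary electrophoresis fluorescence. Gain- and loss-of-signal fitted against DMSO.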

[11] = ATG_SREBP_CIS: Attagene CIS-FACTORIAL HepG2 Assay for human Sterol Regulatory Element Binding (SREBP) (AID 2282962); conditions: HepG2 Attagene cis-factorial SREBP reporter, mRNA; actives raise or lower the signal
How it was run: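 Values derive from bidirectional curve fitting with DMSO as baseline. The underlying measurement is reporter mRNA from cis-element-regulated units in transiently transfected HepG2, quantified by RT-PCR and capillary electrophoresis after 24 h exposure.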

[12] = molecular target: Signal transducer and activator of transcription 3 (Homo sapiens) (UniProt P40763); assay: ATG_STAT3_CIS: Attagene CIS-FACTORIAL HepG2 Assay for human Signal Transducer and Activator of Transcription 3 (STAT3) (AID 2282963); conditions: HepG2, Attagene cis-factorial STAT3 reporter transcription; actives raise or lower the signal
Signal transducer and activator of transcription 3 (Homo sapiens), sequence (P40763 whole entry, looked up): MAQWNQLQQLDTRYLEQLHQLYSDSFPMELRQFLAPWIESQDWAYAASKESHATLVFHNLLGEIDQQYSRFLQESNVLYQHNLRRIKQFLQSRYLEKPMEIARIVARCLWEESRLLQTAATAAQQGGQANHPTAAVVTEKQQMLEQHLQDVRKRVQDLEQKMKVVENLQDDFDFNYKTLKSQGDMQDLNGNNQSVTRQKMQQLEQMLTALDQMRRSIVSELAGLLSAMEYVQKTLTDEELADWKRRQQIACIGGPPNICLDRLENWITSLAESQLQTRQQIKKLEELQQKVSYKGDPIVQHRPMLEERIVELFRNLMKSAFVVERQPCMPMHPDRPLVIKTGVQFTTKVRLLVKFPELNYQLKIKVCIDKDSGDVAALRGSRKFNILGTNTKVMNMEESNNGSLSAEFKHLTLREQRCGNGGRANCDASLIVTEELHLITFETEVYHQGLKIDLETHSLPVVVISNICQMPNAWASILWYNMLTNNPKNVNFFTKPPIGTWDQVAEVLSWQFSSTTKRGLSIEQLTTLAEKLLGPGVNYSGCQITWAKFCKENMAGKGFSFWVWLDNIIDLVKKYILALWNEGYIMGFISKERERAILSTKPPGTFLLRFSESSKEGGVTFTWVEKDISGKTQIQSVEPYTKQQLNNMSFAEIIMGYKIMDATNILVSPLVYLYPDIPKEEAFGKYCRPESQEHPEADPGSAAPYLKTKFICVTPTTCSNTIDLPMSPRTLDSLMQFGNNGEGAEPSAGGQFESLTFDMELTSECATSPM
How it was run: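 Readout is reporter transcript quantified by RT-PCR and capillary electrophoresis, with 6-FAM primer extension and HpaI digestion. Total RNA is taken 24 h after dosing transiently transfected HepG2 carrying cis-regulated reporter units. Bidirectional fit against DMSO.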

[13] = ATG_TA_CIS: Attagene CIS-FACTORIAL HepG2 Assay for human TA Basal Promoter (AID 2282964); conditions: HepG2 Attagene CIS-factorial TA basal promoter reporter; actives raise or lower the signal
How it was run: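 HepG2 cells transiently transfected with multiplexed cis-promoter reporter units, dosed 24 h. Reporter mRNA measured by RT-PCR, 6-FAM labelling, HpaI digestion and capillary electrophoresis; bidirectional fit versus DMSO baseline, serving as background control.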

[14] = ATG_TAL_CIS: Attagene CIS-FACTORIAL HepG2 Assay for human TAL Basal Promoter (AID 2282966); conditions: HepG2 Attagene cis-factorial TAL promoter reporter; actives raise or lower the signal;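 further: background control endpoint measuring basal TAL promoter reporter mRNA not a specific factor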
How it was run: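 Background-control endpoint: basal TAL promoter reporter transcripts in transiently transfected HepG2, measured 24 h after dosing. Read-out by RT-PCR with fluorescent primer extension and capillary electrophoresis; gain or loss of signal fitted relative to DMSO.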

[15] = ATG_TGFb_CIS: Attagene CIS-FACTORIAL HepG2 Assay for human Transforming Growth Factor (TGF) (AID 2282967); conditions: HepG2 Attagene CIS TGFb reporter, mRNA transcription; actives raise or lower the signal
How it was run: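 HepG2 cells transiently transfected with cis-promoter-driven multiplexed reporter units; 24 h compound exposure. Reporter mRNA measured by RT-PCR, 6-FAM labeling, HpaI digestion and capillary electrophoresis; bidirectional fit versus DMSO baseline.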

[16] = molecular target: Paired box protein Pax-6 (Homo sapiens) (UniProt P26367); assay: ATG_Pax6_CIS: Attagene CIS-FACTORIAL HepG2 Assay for human Paired Box 6 (PAX6) (AID 2282956); conditions: HepG2 CIS-FACTORIAL PAX6 reporter transcription, RNA readout; actives raise or lower the signal
Paired box protein Pax-6 (Homo sapiens), sequence (P26367 whole entry, looked up): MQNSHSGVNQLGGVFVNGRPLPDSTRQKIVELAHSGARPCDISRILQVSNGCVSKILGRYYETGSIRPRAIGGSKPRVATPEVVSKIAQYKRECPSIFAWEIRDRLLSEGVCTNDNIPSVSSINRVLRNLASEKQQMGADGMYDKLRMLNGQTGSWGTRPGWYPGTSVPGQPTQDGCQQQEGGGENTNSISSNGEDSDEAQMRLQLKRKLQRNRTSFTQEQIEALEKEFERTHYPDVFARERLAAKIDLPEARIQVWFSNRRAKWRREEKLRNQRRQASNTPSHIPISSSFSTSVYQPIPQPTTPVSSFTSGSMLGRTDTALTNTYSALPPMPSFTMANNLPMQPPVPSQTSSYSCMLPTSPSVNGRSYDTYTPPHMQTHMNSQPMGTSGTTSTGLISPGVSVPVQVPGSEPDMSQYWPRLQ
How it was run: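 Values derive from bidirectional curve fitting of reporter mRNA signal relative to DMSO. HepG2 cells bearing transfected cis-regulated MRTUs were exposed for 24 h; transcripts were read by RT-PCR and capillary electrophoresis.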

[17] = ATG_TCF_b_cat_CIS: Attagene CIS-FACTORIAL HepG2 Assay for human T-Cell-Factor with beta-catenin (TCF/b-cat) (AID 2282965); conditions: HepG2 TCF/beta-catenin cis-reporter transcription, actives raise or lower the signal
How it was run: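 Endogenous transcription factor activity is captured through cis-promoter reporter constructs transiently introduced into human HepG2 liver cells. Induced reporter mRNA is measured after 24 h and fitted bidirectionally relative to DMSO.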

[18] = ATG_PBREM_CIS: Attagene CIS-FACTORIAL HepG2 Assay for human Phenobarbital-responsive Enhancer Module (PBREM) (AID 2282955); conditions: HepG2 PBREM cis-reporter, Attagene multiplexed transcription; actives raise or lower the signal
How it was run: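 Readout: reporter mRNA, fluorescent RT-PCR fragments separated by capillary electrophoresis. System: HepG2 transiently transfected with cis-regulated reporter units. Exposure: 24 h. Analysis: bidirectional, DMSO baseline.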

[19] = ATG_PPRE_CIS: Attagene CIS-FACTORIAL HepG2 Assay for human Peroxisome Proliferator-activated Response Element (PPRE) (AID 2282958); conditions: HepG2 PPRE cis-element reporter, Attagene transcription factor profiling; actives raise or lower the signal
How it was run: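 After human HepG2 hepatoma cells were transiently transfected with cis-promoter reporter constructs, they were exposed to test chemicals for 24 hours. Reporter RNA was then reverse-transcribed, PCR-amplified, FAM-labeled, HpaI-digested and quantified by capillary electrophoresis.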

Measured: AC50

ClCCN1CCOCC1
not listed: [16] | [17] | [18] | [19]
inactive: all other assays above

O=NN1CCCCCC1
active: [7] 53 µM
not listed: [4] | [13] | [18] | [19]
inactive: all other assays above

Cc1cc(Cl)ccc1O
inactive: all assays above

O=C(NC(=O)c1c(F)cccc1F)Nc1ccc(Cl)cc1
not listed: [17]
inactive: all other assays above

CCN(CC)C(=O)C(Cl)=C(C)OP(=O)(OC)OC
active: [7] 11.3 µM
not listed: [10] | [15] | [18]
inactive: all other assays above

CC(C)(C1CCC(O)CC1)C1CCC(O)CC1 (stereo not given)
active: [7] 35.3 µM
not listed: [4] | [10] | [18] | [19]
inactive: all other assays above

Nc1c(Oc2ccccc2)cc(O)c2c1C(=O)c1ccccc1C2=O
active: [7] 4.42 µM
not listed: [15] | [16]
inactive: all other assays above
